The record followed here is PubChem BioAssay (Tox21).

SMILES strings stand for the structures. Results filed as inconclusive are left out. A call without a number means that no potency is given here. Values without a mark were called inactive. Calls of active or inactive are those of the source. Calls come from the whole dose curve.
Potency is the fitted concentration of half-maximal effect.

The assay can be described thus: qHTS assay for small molecule disruptors of the mitochondrial membrane potential - cell viability (AID 720634).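 For activity change, negative = cytotoxicity: human HepG2 liver cancer cells.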 Note: nearly all actives have a fitted effect of over 20% in size. The settings on record: HepG2 viability, ATP luminescence (CellTiter-Glo), 1 h; series mostly up to 83.2 µM. The text has this:
U.S. Tox21 Program National Center for Advancing Translational Sciences [NCATS] NIH Chemical Genomics Center [NCGC] U.S. Environmental Protection Agency [EPA] National Institutes of Environmental Health Sciences [NIEHS] National Toxicology Program [NTP] U.S. Food and Drug Administration [FDA] Tox21 Assay Overview: Mitochondrial membrane potential (MMP), one of the parameters for mitochondrial function, is generated by mitochondrial electron transport chain that creates an electrochemical gradient by a series of redox reactions. This gradient drives the synthesis of ATP, a crucial molecule for various cellular processes. Measuring MMP in living cells is commonly used to assess the effect of chemicals on mitochondrial function; decreases in MMP can be detected using lipophilic cationic fluorescent dyes. […] The dye accumulates in the mitochondria of healthy cells as aggregates, with red fluorescence. The mitochondrial potential decreases and the dye could not accumulate in the mitochondria and remains in the cytoplasm in monomers, with green fluorescence. In addition to the mitochondrial potential assay, these cells were also used to test the cytotoxicity by determining the cell viability in the culture based on the quantitation of ATP present. The cytotoxicity was measured in the same assay well of MMP assay.
Tox21 Assay Protocol Summary: 2,000 HepG2 cells in 5 uL/well were dispensed into black, clear-bottom 1536-well plates using a Multidrop Combi (Thermo Scientific) dispenser. The assay plates were incubated for an overnight at 37 C to allow cells to attach to the wells, followed by the transfer of 23 nL compound or DMSO vehicle by a pin tool (Kalypsys). The plates were incubated for 1 hr at 37 C and 5% CO2, followed by the addition of 5 uL of 2X m-MPI dye into each well using Flying Reagent Dispenser (Aurora Discovery) and then CellTiter-Glo reagent was added at 4 uL/well and incubated 30 min at room temperature. Then luminescence intensity was quantified on a ViewLux CCD-based plate reader.
For the compound `CN1CCC(N(Cc2cccs2)c2ccccc2)CC1`, the Potency entry is “inactive”. On the same count and under the same terms, for `c1cc(CCCc2ccncc2)ccn1` the value was “inactive”.

Turning to `C/C=C/C(=O)CC`, the activity change, negative = cytotoxicity is 4.97% [at 17.9 µM].

For the compound `CCCCCCCCCCCCN1CCCCCC1=O`, the Potency was 27.3 µM (active).

In the case of `CCCCCCCCCCO[C@@H]1O[C@H](CO)[C@@H](O)[C@H](O)[C@H]1O`, the Potency entry is “inactive”. `C=CC(=O)OCCOCCOC(=O)C=C`: the Potency entry is “inactive”. For `Nc1cccc(S(=O)(=O)c2cccc(N)c2)c1`, the Potency entry was “inactive”. `CCCCCCCN`: the Potency result was “inactive”. On to `CCCCCCCCCOS(=O)(=O)O`, for which the Potency result is “inactive”. For the compound `CCC(Cl)CCC(Cl)C(Cl)CC(Cl)C(Cl)C(Cl)CCl` (stereo not given), the Potency entry was “inactive”.

`O=C1OC(=O)C2C3C=CC(C3)C12` (stereo not given): the Potency entry is “inactive”. Take `CCCCCCCCCc1ccc(OCCOCCO)cc1`: the Potency result is “inactive”. On the same count and under the same terms, the same measure for `CN(C)CCN(Cc1ccc(Cl)cc1)c1ccccn1`: “inactive”; for `CC1(c2ccccc2)OC(C(=O)O)=CC1=O` (stereo not given): “inactive”. Same read-out and setting: for `O=C(O)c1nc(Cl)c(Cl)c(Cl)c1Cl` the value was “inactive”. For `C[N+](C)(C)CCOC(=O)CCC(=O)OCC[N+](C)(C)C`, the Potency entry was “inactive”. Same read-out and setting: the same measure for `CC(C)(CO)[N+](=O)[O-]`: “inactive”; for `CC(C)(O)c1ccc(CNC(=O)c2cccnc2Oc2ccc(F)cc2)cc1`: “inactive”. Still for that read-out and setting: the same measure for `CCCn1cnc2c1c(=O)n(CCCCC(C)=O)c(=O)n2C`: “inactive”. For the compound `C[C@H]1C[C@H]2[C@@H]3CCC4=CC(=O)C=C[C@]4(C)[C@@]3(Cl)[C@@H](O)C[C@]2(C)[C@@]1(O)C(=O)CO`, the Potency result is “inactive”. In the case of `NC(N)=NCCC[C@H](N)C(=O)O`, the Potency result was “inactive”. Still for that read-out and setting: for `CCOc1ccc(N=Nc2ccc(/C=C/c3ccc(N=Nc4ccc(OCC)cc4)cc3S(=O)(=O)O)c(S(=O)(=O)O)c2)cc1` the value was “inactive”. Same read-out and setting: for `COc1ccc(S(=O)(=O)N2C(=O)[C@@](c3ccccc3OC)(N3C[C@H](O)C[C@H]3C(=O)N(C)C)c3cc(Cl)ccc32)c(OC)c1` the value was “inactive”; for `CNCCCCOc1ccccc1Cc1ccccc1`, “inactive”. As for `CCCCO`, the Potency result was “inactive”.

Take `COc1cc2nc(N(C)CCCNC(=O)C3CCCO3)nc(N)c2cc1OC` (stereo not given): the Potency result is “inactive”. In the case of `C=CC1CC2C=CC1C2` (stereo not given), the Potency entry was “inactive”. Still for that read-out and setting: the same measure for `C=C(C)C(=O)OCCOCC`: “inactive”.

For `CN(C)CCCN1c2ccccc2Sc2ccccc21`, the Potency result was “inactive”. `O=C1[C@H]2CCCC[C@H]2C(=O)N1CCCCN1CCN(c2nsc3ccccc23)CC1`: the Potency result is “inactive”. With `CCC(=O)O[C@]1(C(=O)CCl)[C@@H](C)C[C@H]2[C@@H]3CCC4=CC(=O)C=C[C@]4(C)[C@@]3(F)[C@@H](O)C[C@@]21C`, the Potency result was “inactive”.

For `CCC(C)c1cc(C(C)(C)C)c(O)c(C(C)(C)C)c1` (stereo not given), the Potency result is “inactive”. Same read-out and setting: the same measure for `Nc1c(CC(=O)O)cccc1C(=O)c1ccc(Br)cc1`: “inactive”; for `CCC(C)O` (stereo not given): “inactive”; for `CC(C)(C)Cl`: “inactive”. Still for that read-out and setting: for `CCCCOC(=O)CCCCCCCC(=O)OCCCC` the value was “inactive”; for `O=C(Nc1ccccc1)c1ccccc1O`, 27.3 µM (active); for `COc1cc2nc(N3CCN(C(=O)C4COc5ccccc5O4)CC3)nc(N)c2cc1OC` (stereo not given), “inactive”. The same measure, in the same setting: for `O=C(c1ccc(F)cc1)C1CCN(CCn2c(=S)[nH]c3ccccc3c2=O)CC1` the value was “inactive”; for `CN(Cc1ccc(C(C)(C)C)cc1)Cc1cccc2ccccc12`, “inactive”.
